Laboratory results reported in article PMC11006913.
Positions count from the first letter of the chain named.

Each sequence was assayed against HOXA4 (Homo sapiens, UniProt Q00056 201-287, W262R) (assay: PBM; 200 nM protein, PBS). Details: dsDNA, one strand shown.
Sequence of HOXA4 (Q00056 201-287 W262R): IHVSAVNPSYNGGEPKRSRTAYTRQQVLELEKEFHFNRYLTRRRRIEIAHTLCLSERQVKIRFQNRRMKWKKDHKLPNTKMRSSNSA

Sequence	binding signal
AATAGGTG	10.3 upbm affinity estimate (log intensity, higher = more binding, comparable within an allelic series)
ATATAACG	10.4 upbm affinity estimate (log intensity, higher = more binding, comparable within an allelic series)
AGTCTTTA	10.2 upbm affinity estimate (log intensity, higher = more binding, comparable within an allelic series)
TGATGACA	10.2 upbm affinity estimate (log intensity, higher = more binding, comparable within an allelic series)
CACGATCA	10.2 upbm affinity estimate (log intensity, higher = more binding, comparable within an allelic series)
AATTGTTC	10.4 upbm affinity estimate (log intensity, higher = more binding, comparable within an allelic series)
CAATTTAG	10.5 upbm affinity estimate (log intensity, higher = more binding, comparable within an allelic series)
GTTCTTAA	10.3 upbm affinity estimate (log intensity, higher = more binding, comparable within an allelic series)
ATGACAGC	10.2 upbm affinity estimate (log intensity, higher = more binding, comparable within an allelic series)
AATCGATG	10.4 upbm affinity estimate (log intensity, higher = more binding, comparable within an allelic series)
AAGATTAC	10.2 upbm affinity estimate (log intensity, higher = more binding, comparable within an allelic series)
CATTTGGG	10.1 upbm affinity estimate (log intensity, higher = more binding, comparable within an allelic series)
CGCTTAAC	10.2 upbm affinity estimate (log intensity, higher = more binding, comparable within an allelic series)
CTAATCTA	10.3 upbm affinity estimate (log intensity, higher = more binding, comparable within an allelic series)
GAAAACGA	10.1 upbm affinity estimate (log intensity, higher = more binding, comparable within an allelic series)
ATATTGAG	10.3 upbm affinity estimate (log intensity, higher = more binding, comparable within an allelic series)
AATCACTG	10.3 upbm affinity estimate (log intensity, higher = more binding, comparable within an allelic series)

These sequences were tested against HOXC9 (Homo sapiens, UniProt P31274 178-260, K195R) (assay: PBM; 200 nM protein, PBS). Details: dsDNA, one strand shown.
Sequence of HOXC9 (Homo sapiens, UniProt P31274 178-260, K195R) (P31274 178-260 K195R): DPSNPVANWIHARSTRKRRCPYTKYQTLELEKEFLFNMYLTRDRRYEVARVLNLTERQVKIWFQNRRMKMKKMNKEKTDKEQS

Sequence	binding signal
CGCGGTGC	9.77 upbm affinity estimate (log intensity, higher = more binding, comparable within an allelic series)
CTCGCGAG	9.76 upbm affinity estimate (log intensity, higher = more binding, comparable within an allelic series)
TAATTTAA	12.2 upbm affinity estimate (log intensity, higher = more binding, comparable within an allelic series)
AGCAGCCC	9.76 upbm affinity estimate (log intensity, higher = more binding, comparable within an allelic series)
GCCCGAGC	9.54 upbm affinity estimate (log intensity, higher = more binding, comparable within an allelic series)
AGCCCTCC	9.66 upbm affinity estimate (log intensity, higher = more binding, comparable within an allelic series)
CCAGTGGG	9.58 upbm affinity estimate (log intensity, higher = more binding, comparable within an allelic series)
CAGACGGC	9.46 upbm affinity estimate (log intensity, higher = more binding, comparable within an allelic series)
ACCGCCCG	9.62 upbm affinity estimate (log intensity, higher = more binding, comparable within an allelic series)
GGTAATAA	12.4 upbm affinity estimate (log intensity, higher = more binding, comparable within an allelic series)
GGCGCGCC	9.93 upbm affinity estimate (log intensity, higher = more binding, comparable within an allelic series)
CAGCCTTC	9.4 upbm affinity estimate (log intensity, higher = more binding, comparable within an allelic series)
GACCTCGC	9.59 upbm affinity estimate (log intensity, higher = more binding, comparable within an allelic series)
AATTAAAA	12.5 upbm affinity estimate (log intensity, higher = more binding, comparable within an allelic series)
CCCTCCAG	9.59 upbm affinity estimate (log intensity, higher = more binding, comparable within an allelic series)
CCGGCTAG	9.47 upbm affinity estimate (log intensity, higher = more binding, comparable within an allelic series)
CCGGGAGC	9.52 upbm affinity estimate (log intensity, higher = more binding, comparable within an allelic series)
TAAGATGA	10.9 upbm affinity estimate (log intensity, higher = more binding, comparable within an allelic series)
ATATTGAC	11.1 upbm affinity estimate (log intensity, higher = more binding, comparable within an allelic series)
ATTTACGA	12.4 upbm affinity estimate (log intensity, higher = more binding, comparable within an allelic series)
CCCCTCAC	9.6 upbm affinity estimate (log intensity, higher = more binding, comparable within an allelic series)
CAAGCTCG	9.46 upbm affinity estimate (log intensity, higher = more binding, comparable within an allelic series)
CCAGTCGG	9.76 upbm affinity estimate (log intensity, higher = more binding, comparable within an allelic series)

What follows are sequences tested against HOXC10 (Homo sapiens, UniProt Q9NYD6 254-340) (assay: PBM; 200 nM protein, PBS). Details: dsDNA, one strand shown.
Sequence of HOXC10 (Q9NYD6 254-340): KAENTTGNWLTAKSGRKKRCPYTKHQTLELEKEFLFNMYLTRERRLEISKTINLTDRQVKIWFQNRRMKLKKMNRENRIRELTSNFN

Sequence	binding signal
CTCGCGAG	10 upbm affinity estimate (log intensity, higher = more binding, comparable within an allelic series)
AGCCCTCC	10 upbm affinity estimate (log intensity, higher = more binding, comparable within an allelic series)
GGTAATAA	12.2 upbm affinity estimate (log intensity, higher = more binding, comparable within an allelic series)
CAGCCTTC	9.83 upbm affinity estimate (log intensity, higher = more binding, comparable within an allelic series)
GACCTCGC	10 upbm affinity estimate (log intensity, higher = more binding, comparable within an allelic series)
CCCTCCAG	10.1 upbm affinity estimate (log intensity, higher = more binding, comparable within an allelic series)
ATTTACGA	12.3 upbm affinity estimate (log intensity, higher = more binding, comparable within an allelic series)
CCAGTCGG	10.1 upbm affinity estimate (log intensity, higher = more binding, comparable within an allelic series)

These sequences were tested against ALX4 (Homo sapiens, UniProt Q9H161 200-286) (assay: PBM; 200 nM protein, PBS). Details: dsDNA, one strand shown.
Sequence of ALX4 (Homo sapiens, UniProt Q9H161 200-286) (Q9H161 200-286): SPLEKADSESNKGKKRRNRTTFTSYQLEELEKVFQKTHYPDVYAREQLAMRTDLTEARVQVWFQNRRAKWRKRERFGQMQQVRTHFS

Sequence	binding signal
CGCGGTGC	8.05 upbm affinity estimate (log intensity, higher = more binding, comparable within an allelic series)
TAATTTAA	13.7 upbm affinity estimate (log intensity, higher = more binding, comparable within an allelic series)
GCCCGAGC	8.18 upbm affinity estimate (log intensity, higher = more binding, comparable within an allelic series)
CCAGTGGG	8.11 upbm affinity estimate (log intensity, higher = more binding, comparable within an allelic series)
CCGGCTAG	8.04 upbm affinity estimate (log intensity, higher = more binding, comparable within an allelic series)

These sequences were tested against T1, PAX4 (Homo sapiens, UniProt O43316 9-242, R200K) (assay: PBM; 200 nM protein, PBS). Details: dsDNA, one strand shown.
T1 sequence: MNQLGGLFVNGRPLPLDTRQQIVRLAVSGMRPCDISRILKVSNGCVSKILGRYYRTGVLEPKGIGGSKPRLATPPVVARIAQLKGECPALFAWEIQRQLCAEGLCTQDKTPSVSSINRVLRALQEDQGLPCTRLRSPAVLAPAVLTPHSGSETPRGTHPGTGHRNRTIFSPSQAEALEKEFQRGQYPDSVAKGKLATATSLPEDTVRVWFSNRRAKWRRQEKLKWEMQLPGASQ

Sequence	binding signal
TAATTTAA	11.7 upbm affinity estimate (log intensity, higher = more binding, comparable within an allelic series)
ACCGCCCG	9.22 upbm affinity estimate (log intensity, higher = more binding, comparable within an allelic series)
CAGCCTTC	9.16 upbm affinity estimate (log intensity, higher = more binding, comparable within an allelic series)
CCGGGAGC	9.29 upbm affinity estimate (log intensity, higher = more binding, comparable within an allelic series)

What follows are sequences tested against PRRX1 (Homo sapiens, UniProt P54821 80-166, F113S) (assay: PBM; 200 nM protein, PBS). Details: dsDNA, one strand shown.
Sequence of PRRX1 (P54821 80-166 F113S): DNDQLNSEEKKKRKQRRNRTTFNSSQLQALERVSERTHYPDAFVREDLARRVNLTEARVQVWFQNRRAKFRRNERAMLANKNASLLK

Sequence	binding signal
TAATTTAA	11.2 upbm affinity estimate (log intensity, higher = more binding, comparable within an allelic series)
CAGACGGC	9.13 upbm affinity estimate (log intensity, higher = more binding, comparable within an allelic series)
GGCGCGCC	9.33 upbm affinity estimate (log intensity, higher = more binding, comparable within an allelic series)
AATTAAAA	11.2 upbm affinity estimate (log intensity, higher = more binding, comparable within an allelic series)
ATATTGAC	10.1 upbm affinity estimate (log intensity, higher = more binding, comparable within an allelic series)
CCCCTCAC	9.49 upbm affinity estimate (log intensity, higher = more binding, comparable within an allelic series)

What follows are sequences tested against T2, PAX4 (Homo sapiens, UniProt O43316 9-242) (assay: PBM; 200 nM protein, PBS). Details: dsDNA, one strand shown.
T2 sequence: T1 sequence with K192R

Sequence	binding signal
TAATTTAA	12.2 upbm affinity estimate (log intensity, higher = more binding, comparable within an allelic series)
ACCGCCCG	9.09 upbm affinity estimate (log intensity, higher = more binding, comparable within an allelic series)
CAGCCTTC	9.3 upbm affinity estimate (log intensity, higher = more binding, comparable within an allelic series)
CCGGGAGC	9.27 upbm affinity estimate (log intensity, higher = more binding, comparable within an allelic series)

Each sequence was assayed against ALX4 (Homo sapiens, UniProt Q9H161 200-286, Q225E) (assay: PBM; 200 nM protein, PBS). Details: dsDNA, one strand shown.
Sequence of ALX4 (Homo sapiens, UniProt Q9H161 200-286, Q225E) (Q9H161 200-286 Q225E): as the sequence (Q9H161 200-286) above, with Q26E counted along it

Sequence	binding signal
CGCGGTGC	8.13 upbm affinity estimate (log intensity, higher = more binding, comparable within an allelic series)
TAATTTAA	12.7 upbm affinity estimate (log intensity, higher = more binding, comparable within an allelic series)
GCCCGAGC	8.13 upbm affinity estimate (log intensity, higher = more binding, comparable within an allelic series)
CCAGTGGG	8.16 upbm affinity estimate (log intensity, higher = more binding, comparable within an allelic series)
AATTAAAA	12.8 upbm affinity estimate (log intensity, higher = more binding, comparable within an allelic series)
CCGGCTAG	8.02 upbm affinity estimate (log intensity, higher = more binding, comparable within an allelic series)

What follows are sequences tested against HOXC9 (Homo sapiens, UniProt P31274 178-260) (assay: PBM; 200 nM protein, PBS). Details: dsDNA, one strand shown.
Sequence of HOXC9 (Homo sapiens, UniProt P31274 178-260) (P31274 178-260): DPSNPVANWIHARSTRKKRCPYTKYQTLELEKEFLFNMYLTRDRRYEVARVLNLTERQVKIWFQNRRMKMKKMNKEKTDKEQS

Sequence	binding signal
CGCGGTGC	9.77 upbm affinity estimate (log intensity, higher = more binding, comparable within an allelic series)
CTCGCGAG	9.82 upbm affinity estimate (log intensity, higher = more binding, comparable within an allelic series)
TAATTTAA	12.2 upbm affinity estimate (log intensity, higher = more binding, comparable within an allelic series)
AGCAGCCC	9.83 upbm affinity estimate (log intensity, higher = more binding, comparable within an allelic series)
GCCCGAGC	9.62 upbm affinity estimate (log intensity, higher = more binding, comparable within an allelic series)
AGCCCTCC	9.73 upbm affinity estimate (log intensity, higher = more binding, comparable within an allelic series)
CCAGTGGG	9.54 upbm affinity estimate (log intensity, higher = more binding, comparable within an allelic series)
CAGACGGC	9.65 upbm affinity estimate (log intensity, higher = more binding, comparable within an allelic series)
ACCGCCCG	9.79 upbm affinity estimate (log intensity, higher = more binding, comparable within an allelic series)
GGTAATAA	12.6 upbm affinity estimate (log intensity, higher = more binding, comparable within an allelic series)
GGCGCGCC	10.1 upbm affinity estimate (log intensity, higher = more binding, comparable within an allelic series)
CAGCCTTC	9.46 upbm affinity estimate (log intensity, higher = more binding, comparable within an allelic series)
GACCTCGC	9.54 upbm affinity estimate (log intensity, higher = more binding, comparable within an allelic series)
CCCTCCAG	9.64 upbm affinity estimate (log intensity, higher = more binding, comparable within an allelic series)
